Screen size: about 2,200 compounds; about 1,300 (59%) were called active. How the calls were made is not given here. The set was probably picked from earlier hits. Not all results are given here. Entries with a potency or affinity are not part of this list.
Test: THP-1 cell cytotoxicity, dose response, cytotoxicity control for Salmonella PhoP regulon inhibitors, S. typhimurium screen hits (AID 2253)
Settings: THP-1 viability, CellTiter-Glo luminescence, 72 h; series mostly up to 50 µM; viability: at the top concentration

Compound | viability
O=S(=O)(c1ccc(NC(=S)Nc2ccc3c(c2)OCO3)cc1)N1CCOCC1 | 82.4% (inactive)
C/C(=N\NC(=O)c1ccccc1)c1ccc2c(c1)OCO2 | 83.2% (inactive)
O=C(Nc1nccs1)c1cc(-c2ccco2)nc2ccccc12 | 98.7% (inactive)
COc1ccc(-c2cc(C(=O)Nc3ccc(S(=O)(=O)Nc4ncccn4)cc3)c3ccccc3n2)cc1 | 81.1% (inactive)
N#CCCN(C(=O)CN1C(=O)NC2(CCCC2)C1=O)c1ccccc1F | 92.2% (inactive)
c1ccc(CSc2nnc(-c3ccncc3)o2)cc1 | 97.8% (inactive)
O=C(CSc1nnc(Cc2ccccc2)o1)NCCc1ccccc1 | 98.5% (inactive)
O=C(NCCc1ccccc1)c1ccc2nc(-c3ccco3)c(-c3ccco3)nc2c1 | 87.4% (inactive)
CCn1cc(C(=O)O)c(=O)c2cc(F)c(N3CCN(C(=S)NC(=O)c4cccc(F)c4)CC3)cc21 | 101% (inactive)
Cc1ccc(C(=O)c2ccccc2C(=O)O)c(O)c1 | 93.6% (inactive)
Cc1cc(C)cc(-n2c(C)cc(C=C(C#N)C#N)c2C)c1 | 108% (inactive)
CCN(c1ccc(OCC(=O)OCC(=O)Nc2ccc(F)c(F)c2F)cc1)S(=O)(=O)c1ccccc1 | 93.2% (inactive)
NC1CCN(c2nc3c(cc2F)c(=O)c(C(=O)O)cn3-c2ccc(F)cc2F)C1 (configuration not stated) | 96.4% (inactive)
CCOC(=O)C1=C(C)NC(=S)NC1c1ccc(OC(=O)c2ccco2)cc1 (configuration not stated) | 80.1% (inactive)
CCNC(=O)NC1(C(=O)Nc2ccc3c(c2)OCCO3)CCCCC1 | 102% (inactive)
O=C(Nc1nc2ccc(SC(F)F)cc2s1)c1ccc2c(c1)S(=O)(=O)c1ccccc1C2=O | 92% (inactive)
Cc1nn(C)c(C)c1S(=O)(=O)N1CCC(C(=O)NC2CCCCC2)CC1 | 87.9% (inactive)
Cc1cccc(N2CCN(CC(=O)Nc3nccs3)CC2)c1C | 94.7% [at 25 µM] (inactive)
O=c1cc(Cc2ccccc2)[nH]c(=S)[nH]1 | 89.9% (inactive)
CC1CCc2c(N3CCC(O)CC3)c(F)cc3c(=O)c(C(=O)O)cn1c23 (configuration not stated) | 81.6% (inactive)
CC1(C)CC(=O)C=C(Nc2ccc(Br)cn2)C1 | 91.2% (inactive)
Cc1nn(CCOc2ccccc2)c(=O)n1-c1ccc(F)cc1 | 101% (inactive)
CCCn1c(/N=C/c2ccc3c(c2)OCO3)nc2ccccc21 | 102% (inactive)
CCCn1c(NCCO)nc2ccccc21 | 96.2% (inactive)
CC(Cl)C(=O)NNc1cccc(Cl)n1 (configuration not stated) | 90.3% (inactive)
S=c1nc(C2CCCCC2)[nH][nH]1 | 96.5% (inactive)

Compound | viability
Cc1cc(C)n2c(SCC(=O)NCc3ccco3)nnc2n1 | 110% (inactive)
COc1ccc(C(=O)C(CO)Oc2ccccc2OC)cc1OC (configuration not stated) | 88.4% (inactive)
CCS(=O)(=O)Nc1cc(C(=O)OC)ccc1C(=O)OC | 94.7% (inactive)
CCCCOC(=O)CSc1nc2c(c(=O)[nH]c(=O)n2C)n1C/C=C(\C)Cl | 95% (inactive)
Cc1ccc(NC(=O)c2ccccc2)s1 | 95.6% (inactive)
Cc1cc(C(=O)NCc2cccs2)cs1 | 88.3% (inactive)
Brc1cccc(CNCc2cccs2)c1 | 101% (inactive)
CCN(CC)Cc1c[nH]c2c(C(=O)OC)cccc12 | 85.1% (inactive)
COCCn1c(-c2ccccc2F)n[nH]c1=S | 105% (inactive)
O=C(CCN1CCCCC1)NCC1OCCc2ccccc21 (configuration not stated) | 98.8% (inactive)
CN1CCCC(OC(=O)c2ccc3c(c2)OCCO3)C1 (configuration not stated) | 88.2% (inactive)
O=C(CCNS(=O)(=O)c1cccc2nsnc12)Nc1ccc2c(c1)OCCO2 | 96.2% (inactive)
S=c1[nH]nc(Cc2cccc3ccccc23)o1 | 104% (inactive)
c1coc(CNc2c3c(nc4ncnn24)CCCC3)c1 | 95.3% (inactive)
CCOc1ccc(CCNC(=O)c2cc3sc(Cl)cc3n2C)cc1OCC | 82.6% (inactive)
CCN1CCN(C(=O)c2ccc(COc3ccc(Cl)cc3)o2)CC1 | 90% (inactive)
CCOc1ccc(/C=N/O)cc1 | 93% (inactive)
Cc1nc(N)sc1Cc1ccc2c(c1)OCO2 | 81.2% (inactive)
CCSc1cc(N2CCCC2)nc(-c2cccc(C)c2)n1 | 92.8% (inactive)
O=C(CN1C(=O)c2ccccc2C1=O)N1CCN(c2ccccn2)CC1 | 93.9% (inactive)
CCN(Cc1ccccc1)C(=O)CN1C(=S)NC(C)(C)CC1C (configuration not stated) | 105% (inactive)
Cc1cccc(NC(=O)c2cc(N3C(=O)CCC3=O)ccc2Cl)n1 | 92.3% (inactive)
CN1CCN(S(=O)(=O)c2ccc(-c3ccccc3)cc2)CC1 | 89.2% (inactive)
CC1CCN(S(=O)(=O)c2cccc(C(=O)N(C)C3CCS(=O)(=O)C3)c2)CC1 (configuration not stated) | 92% (inactive)
COCCCNc1ccnc2c(Cl)cccc12 | 85.6% (inactive)
CC(C)c1ccc(NC(=O)Nc2cc3sccc3n2C)cc1 | 89.7% (inactive)

Compound | viability
COc1ccc(Cl)cc1C(=O)Nc1ccc(NC(=O)c2ccco2)cc1 | 93.1% (inactive)
CSc1cccc(NC(=O)c2ccco2)c1 | 91.9% (inactive)
CCC(C)C(NC(=O)OCc1ccccc1)C(=O)OCN1C(=O)c2ccccc2C1=O (configuration not stated) | 102% (inactive)
COc1ccc(C(=O)Nc2cc(C)ccc2NC(=O)COc2ccccc2)cc1 | 81.1% (inactive)
COC(=O)CCC(=O)Nc1ccc(OC)cc1 | 101% (inactive)
Cc1sc(NC(=O)c2ccco2)c(CN2CCN(c3ccc(F)cc3)CC2)c1C | 89.5% (inactive)
CCOC(=O)c1c(C)[nH]c(C)c1C(=O)CSc1ncccn1 | 81.8% (inactive)
COc1cc(OC)cc(C(=O)N[C@H](C(=O)OCC(=O)Nc2ccc(C(N)=O)cc2)C(C)C)c1 | 89.5% (inactive)
Cc1ccc(-c2nnc(SCC(=O)N3CCCc4ccccc43)n2N)cc1 | 82.7% (inactive)
COC(=O)c1sccc1NC(=O)C1C2C=CC(O2)C1C(=O)O (configuration not stated) | 90.1% (inactive)
CN(C)c1nc(N)nc(Cn2ccnc2)n1 | 92.4% (inactive)
O=C(Cc1cccs1)N(c1ccccc1)C1C=CS(=O)(=O)C1 (configuration not stated) | 89.7% (inactive)
CC(=O)N(Cc1ccc(Cl)cc1)c1cnccn1 | 96.4% (inactive)
CC1(C)CC(=O)C=C(Nc2ccccc2NC(=O)c2cnccn2)C1 | 101% (inactive)
CCn1cc(C(=O)NCCO)c(=O)c2cc(F)c(N3CCN(C)CC3)cc21 | 85.3% (inactive)
COc1ccc(N2C(=O)C3CCCN3C2c2cccc(C)c2)cc1Cl (configuration not stated) | 92.3% (inactive)
CSc1nnc2c3c4c(sc3nc(-n3nc(C)cc3C)n12)COC(C)(C)C4 | 91.8% (inactive)
Cc1ccc(C(=O)CSc2ncnc3sc4c(c23)CCCC4)cc1 | 95.6% (inactive)
O=C(Nn1c(O)c(C=C2N=c3ccccc3=N2)sc1=S)c1ccc(Cl)cc1 | 93% (inactive)
S=C(Nc1ccc(Cl)c(Cl)c1)N1CCOCC1 | 85.7% (inactive)
Cc1ccc(C)c(C(=O)NCc2ccncc2)c1 | 84% (inactive)
Cc1ccc(NC(=S)NCc2cccnc2)cc1 | 91.9% (inactive)
COc1ccc(Br)cc1C(=O)NCc1cccnc1 | 94% (inactive)
S=C(NCc1cccnc1)Nc1cccc(Cl)c1 | 97.7% (inactive)
Cc1cc(=O)oc(C)c1C(=O)NCc1cccnc1 | 105% (inactive)
